Experimental data from PubChem BioAssay AID624352 (Sanford-Burnham Center for Chemical Genomics, 2012).
Among all 360,000 compounds or so, about 2,600 (0.72%) were called active.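 How the source made its calls: active means inhibition of the luminescence signal of 40% or more relative to plate controls, in a single-dose primary screen at 18.75 µM; inactive means the rest.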 The sample as a whole holds a higher share of actives than the screen did.

experiment: HIF-2a reporter inhibitors, primary screen, luminescence, 786-0 RCC cells (AID 624352); conditions: 786-0 RCC cells HIF-2a reporter, luciferase luminescence, overnight; at 18.8 µM; hits give high values

inhibition, inactive:
CC(C)Cn1c(N)c(C(=O)COC(=O)C2CCCN2C(=O)c2cccs2)c(=O)n(C)c1=O (configuration not stated) 4.33%
CC1(C)C2CCC13CS(=O)(=O)NC3C2 (configuration not stated) 14.9%
N#Cc1ccc(OCC(=O)Nc2nc(-c3ccccn3)cs2)cc1 21.4%
O=C(NC(=S)Nc1ccc(Cl)cc1Cl)C1CC1 -294%
Cc1ccnc(NC(=O)CCNS(=O)(=O)c2ccc(C)c(C)c2)c1 -176%
O=C(COC(=O)c1cccc(Cl)c1)NC1CCCCCCC1 6.27%
COC(=O)c1cc(C(=O)NC(C)C2CC3CCC2C3)cc([N+](=O)[O-])c1 (configuration not stated) 18.1%
CC(NCC(=O)Nc1ccccc1C(=O)NC1CC1)c1ccccc1Cl (configuration not stated) 3.17%
CCCn1c(C)cc(C(=O)COC(=O)c2c(C)nn(-c3ccccc3)c2C)c1C -28.6%
COc1ccc(CNC(=O)COC(=O)c2sccc2C)cc1OC -10.1%
CCCCN(C(=O)CCNC(=O)NC12CC3CC(CC(C3)C1)C2)c1c(N)n(CCCC)c(=O)[nH]c1=O 4.48%
Oc1c(CN2CCOCC2)ccc(CN2CCOCC2)c1O 9.75%
COc1ccc(C(CNC(=O)c2ccc(S(=O)(=O)Nc3ccccc3F)cc2)N(C)C)cc1 (configuration not stated) 4.08%
Nc1nc(Br)c2ccccc2c1-c1ccc(F)cc1 5.57%
Cn1c(=NC(=O)c2ccc3c(c2)OCCO3)sc2cc(S(C)(=O)=O)ccc21 -28.1%
O=C(O)c1ccc(N=NN2CCOCC2)cc1 10.1%
O=C(c1ccccc1)C(O)(CN1CCCCC1)c1ccccc1 (configuration not stated) 13.3%
COc1ccc(CNc2c(CO)cnc3c2cnn3C)cc1 17.6%
CCN(CC)S(=O)(=O)c1ccc(NC(=O)c2cnc(C)cn2)cc1 11%
Cc1ccc(CNC(=O)c2cccnc2Cl)cc1 2.18%
CC1(C)OC(=O)C2=C(C[C@@H](C3CCCC3)O[C@@H]2c2ccc(Cl)cc2)O1 8.87%
COC(=O)[C@H](CC(C)C)NC(=O)N1CCCCC1C (some centres not stated) 10.8%
CN(C)c1nc2n(c(=O)n1)CCO2 6.35%
COc1ccc(CCNC(=O)Nc2ccc3c(c2)c(=O)n(C)n3C)cc1OC 3.46%
Cc1cc(C(=O)N2CCCC2(C)C(=O)O)c(C)o1 (configuration not stated) -4.82%
CCc1ccccc1NC(=O)/C(=C/c1ccccc1)c1ccccc1 2.55%
O=C(NCCC1=CCCCC1)c1ccc(Cl)c([N+](=O)[O-])c1 -91%
COc1ccccc1CCNC(=O)C1CCN(C(=O)/C=C/c2ccccc2)CC1 -5.61%
CCOC(=O)CNc1nc(Cl)nc(Nc2ccc(OC)cc2OC)n1 12.9%
O=C(CS(=O)(=O)Cc1ccccc1)Nc1cccnc1 -1.93%
O=c1c(-c2ccccc2Cl)c[nH]n1-c1ccccc1 -21.8%
Cc1ccc(C(=O)N2CC(=O)Nc3ccccc32)o1 14.2%
COc1cc2c(cc1OC)C(Nc1ccc(S(N)(=O)=O)cc1)=NC(C)(C)C2 8.2%
CC1CCc2c(c3ccccc3[nH]c2=O)O1 (configuration not stated) 6.77%
CCN(CC)c1ccc(NC(=O)CCc2nnc3ccc(N4CCCCC4)nn23)c(C)c1 -2.16%
CCN(CC)CC(=O)Nc1nn(-c2ccccc2)nc1C(N)=O 4.53%
Cc1coc2cc3oc(=O)c(CCC(=O)O)c(C)c3cc12 17%
CC(=O)OCC1(O)CC23CCC4c5ccoc5CCC4(C)C2CCC1C3 (configuration not stated) 7.41%
O=C(CC1SC(=Nc2ccccc2)N(Cc2ccccn2)C1=O)Nc1cccc(Cl)c1 (configuration not stated) -84.7%
NC(c1csc(NC(=O)Nc2ccccc2Oc2ccccc2)n1)c1ccccc1Cl (configuration not stated) 24.3%
COCCNC(=O)CN(Cc1ccco1)C(=O)CCC(=O)Nc1nccs1 3.02%
COc1ccc(C2/C=C\CN(CC(C)C)CC(=O)N2Cc2ccc(F)cc2)cc1 (configuration not stated) 4.31%
Cc1ccc2[nH]c(C(=O)O)c(NC(=O)c3ccccc3[N+](=O)[O-])c2c1 13.4%
COc1ccnc(Oc2ccccc2)n1 -5.97%
C=CCN(C(=O)Cn1ncc2c1-c1cc(C)ccc1OC2)c1ccccc1 8.04%
CCCC(C(=O)N1CCOCC1)N1C(=O)C2C3C=CC(C3)C2C1=O (configuration not stated) 5.26%
CC1(C(=O)O)CCN1C(=O)/C=C/c1ccccc1 (configuration not stated) 3.94%
CC(=O)c1cccc(-c2ccc(CN3C(CC(C)C)C(=O)N(Cc4cn(CC5CCCCC5)nn4)CCS3(=O)=O)cc2)c1 (configuration not stated) 4.21%

inhibition, active:
O=[N+]([O-])/C=C/c1ccc2c(ccn2Cc2ccccc2)c1 92.5%
COC(=O)Cc1[nH]n(-c2nc3ccccc3s2)c(=O)c1C(C)=Nc1ccc(OC)cc1 80.1%
Cc1ccsc1C(=O)OCC(=O)c1cc(C)n(CC2CCCO2)c1C (configuration not stated) 64.7%
O=C1C(Cl)=C(Oc2ccccc2)C(=O)c2ccccc21 88.1%
O=C(O)c1cccc(N=NN2CCCCCC2)c1 42.7%
CCN(CC)S(=O)(=O)c1ccc(NC(=O)c2cccnc2Cl)c(NC(=O)c2cccnc2Cl)c1 86.1%
Cc1ccc(N(Cc2cc(=O)[nH]c3ccccc23)C(=O)CCl)cc1 45.7%
CC1CCCCC1NC(=O)/C(C#N)=C/C=C/c1ccccc1[N+](=O)[O-] (configuration not stated) 79.7%
CCn1c(/C=C/c2ccc([N+](=O)[O-])o2)nc2ccccc2c1=O 56.6%
C=CCOc1ccc(/C=C2\SC(=S)N(CCC(=O)O)C2=O)cc1 90.6%
CC1=CC(C)(C)Nc2ccc(OC(=O)CN3C(=O)C4CCCCC4C3=O)cc21 (configuration not stated) 85.2%
CC(C)C[C@@H](N)c1nnc(SCC(=O)c2ccc(Cl)cc2)o1 56.9%
Cc1cc(Nc2cc(N3CCN(C)CC3)nc(Sc3ccc(NC(=O)C4CC4)cc3)n2)n[nH]1 52.1%
Cc1c(CCC(=O)O)c(=O)oc2c(C)c(OCc3ccccc3Cl)ccc12 44.6%
